Bioassay records deposited in PubChem by Johns Hopkins Ion Channel Center.
A selection: hits, their analogues and other compounds. The true share with any hit is near 3.5%.
KCNK9 inh = KCNK9 potassium channel inhibitors, primary screen, HEK293 cells, thallium flux; 310,000 compounds, 1.2% hits; Potassium channel subfamily K member 9 (Homo sapiens), Q9NPC2; B-score at 10 µM; FluxOR thallium flux fluorescence; hits give low values;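 active = ratio B-score over 3 SD below the library mean, with starting fluorescence within 5 SD of its mean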;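 also: negative B-score means less thallium flux so channel inhibition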
TMEM16A act = TMEM16A chloride channel activators or potentiators, primary screen, cell-based, HTS | Anoctamin-1 (Mus musculus), Q8BHY3 | HEK293 TMEM16A/YFP-H148Q/I152L, iodide quench fluorescence; hits give low values | B-score at 10 µM | 340,000 compounds, 0.3% hits;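 active = fluorescence-ratio B-score plate-corrected deviation score at least 3 library SD below zero, with starting fluorescence score within 5 deviations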;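 also: channel opened by trigger with iodide after compound preincubation; score built on the fluorescence ratio of max minus min over baseline; more negative score means more quench and so TMEM16A activation or potentiation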
Kir21 block = inhibitors of mouse Kir2.1 inward-rectifier potassium channel; Inward rectifier potassium channel 2 (Mus musculus), P35561; HEK293-Kir2.1, FluxOR thallium flux fluorescence; hits give low values; B-score at 10 µM; 310,000 compounds, 0.85% hits;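 active = fluorescence ratio B-score at or below minus 3 SD of library scores, with starting-brightness B-score within 2 SD, cut at about -4.2 in these data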;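 also: channel flux triggered by added potassium and thallium sulfate stimulus; B-score of peak minus minimum fluorescence over baseline after thallium stimulus; more negative B-score means stronger Kir2.1 block with less thallium influx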
Target sequence (P35561 whole entry, looked up): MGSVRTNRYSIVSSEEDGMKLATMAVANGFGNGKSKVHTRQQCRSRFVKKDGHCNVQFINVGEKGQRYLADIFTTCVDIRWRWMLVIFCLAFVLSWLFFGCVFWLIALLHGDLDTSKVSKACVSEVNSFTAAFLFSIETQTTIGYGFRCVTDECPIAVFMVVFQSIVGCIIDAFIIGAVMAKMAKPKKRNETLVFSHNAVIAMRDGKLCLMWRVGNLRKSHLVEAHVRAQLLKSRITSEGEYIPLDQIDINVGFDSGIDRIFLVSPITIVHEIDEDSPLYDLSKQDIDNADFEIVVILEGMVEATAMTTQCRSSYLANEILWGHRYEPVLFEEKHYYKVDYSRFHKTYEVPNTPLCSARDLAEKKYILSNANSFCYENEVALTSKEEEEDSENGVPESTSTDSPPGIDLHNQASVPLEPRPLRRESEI
KCNK3 inh = human KCNK3 channel inhibitors, primary screen, CHO cells, FluxOR thallium flux, B-score; Potassium channel subfamily K member 3 (Homo sapiens), O14649; FluxOR fluorescence; hits give low values; B-score at 10 µM; 340,000 compounds, 0.84% hits;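 active = B-score under library mean minus 4 SD, starting fluorescence ratio at most library mean plus 5 SD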;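 also: more negative B-score means stronger inhibition of thallium flux through KCNK3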
TMEM16A inh = TMEM16A chloride channel inhibitors, primary screen, cell-based, HTS. Anoctamin-1 (Mus musculus), Q8BHY3. HEK293 TMEM16A/YFP iodide influx fluorescence, ionomycin. normalized B-score (activity score, 25-100; higher = stronger inhibition) at 10 µM. 310,000 compounds, 1.2% hits;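 active = ratio plate-corrected score three or more library SD toward inhibition, starting fluorescence score within five deviations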;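 also: score derived from kinetic fluorescence span divided by baseline fluorescence per well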
Hits are given with their value; . = inactive; / = no result given.

SMILES | KCNK9 inh | TMEM16A act | Kir21 block | KCNK3 inh | TMEM16A inh
COc1ccc(NC(=S)N(CCN2CCCCC2)Cc2ccco2)cc1 | . | . | . | . | .
OCCNCc1ccc(OCc2ccc(Cl)cc2Cl)cc1 | . | . | -7.5 | . | .
Cc1ccc(S(=O)(=O)N(C)C)cc1NC(=O)COC(=O)c1ccc2ccccc2n1 | / | . | / | . | /
C=CCn1c(SCCN)nnc1-c1cccc(S(=O)(=O)N2CCOCC2)c1 | / | . | / | . | /
CCC(C(=O)NCCCN(CC)Cc1ccccc1)n1nc(C)c2sc3ccccc3c2c1=O (configuration not stated) | . | . | -9.5 | . | .
O=C1C(F)=CC(COC(c2ccccc2)(c2ccccc2)c2ccccc2)OC1n1cc(F)c(=O)[nH]c1=O (configuration not stated) | / | -13 | / | . | /
Nc1sc(-c2ccccc2)n[n+]1Cc1cccc2cccnc12 | . | . | -7.04 | . | .
CC1(C)C(=O)Nc2ccccc2N1C(=O)COC(=O)COc1ccc(C#N)cc1 | . | . | . | . | .
Cc1nn(-c2cccc(Cl)c2)c(Cl)c1/C=N/NC(=O)c1cccnc1 | -7.4 | . | . | . | .
CC(=O)OCC1O[C@@H](O[C@@H]2C[C@H]3C(C)(C)[C@H](OC(C)=O)CC[C@]3(C)[C@H]3CC[C@]45C[C@]4(CC[C@H]5[C@@H](C)C[C@@H](O)[C@H](O)C(C)(C)O)[C@@]32C)[C@H](O)[C@@H](O)[C@@H]1O (some centres not stated) | . | / | . | / | 100
O=S(=O)(NC1CCCCC1N1CCN(c2ccccc2F)CC1)c1ccc(Cl)cc1 (configuration not stated) | . | -40 | . | . | .
Cc1cccc(C)c1NC(=S)N1CCCN(C)CC1 | . | -5.65 | . | . | .
Cc1ccc(NC(=O)c2cccc3cccnc23)cc1 | -7.6 | . | . | . | .
N#CC(C#N)=Cc1cccn1-c1ccc(S(N)(=O)=O)cc1 | . | -6.1 | . | . | .
OCCN1CCN(Cc2cccc(Oc3ccc(Cl)cc3)c2)CC1 | . | . | -5.2 | . | .
CC(Oc1ccc(Cl)cc1)C(=O)N1CCCc2ccccc21 (configuration not stated) | . | . | -5.7 | . | .
Nc1nc(SCn2nnc3ccccc3c2=O)n[nH]1 | . | . | . | . | .
Cc1ccc(C(C)C)c(OCC(O)CN2CCc3ccccc3C2)c1 (configuration not stated) | . | . | -9.1 | . | .
O=C(NNCc1ccc(O)cc1)c1ccccc1Cl | . | . | . | . | .
O=C(Nc1ccc(C(=O)N2CCOCC2)cc1)Nc1cccc2ccccc12 | . | . | . | . | .
Cc1ccc(-n2nc3c(c2NC(=O)CC(C)C)CS(=O)(=O)C3)cc1 | . | . | . | . | .
CC(C)(C)SC(=O)C[C@@H]1NS(=O)(=O)OC2CCCCC21 (some centres not stated) | . | . | . | . | .
Cc1ccc2c(c1)[C@H]1[C@H](CO2)[C@H](c2ccccc2)[C@]2(C)C(=O)Nc3cc(F)ccc3C(=O)N12 | / | . | / | . | /
CCC(C)NCCOCCOc1ccc(Cl)c2ccccc12 (configuration not stated) | . | . | -9.72 | . | .
Cc1ncc(S(=O)(=O)c2ccc(Cl)cc2)c(-c2ccccc2)n1 | . | . | -4.8 | . | .
SMILES | KCNK9 inh | TMEM16A act | Kir21 block | KCNK3 inh | TMEM16A inh
COc1cccc(Cn2cnc3c(NS(=O)(=O)c4ccc(Cl)cc4Cl)c(C)c(C)cc32)c1 | . | . | . | . | .
CC(C)c1cc(NCCN2CCOCC2)n2c(nc3ccccc32)c1C#N | / | . | / | -9.2 | /
S=c1ncc2[nH]c(=S)[nH]c2[nH]1 | / | . | / | . | /
NC(N)=NC(=O)c1nc(Cl)c(N2CCCCCC2)nc1N | / | . | / | -9.8 | .
O=C(CC(c1ccccc1)c1ccccc1O)NCc1ccccc1Cl (configuration not stated) | -7.55 | . | . | . | .
O=C(COc1ccccc1Cl)NCCCNC(=O)c1cnccn1 | . | . | . | . | .
CCC1CCCCN1CCCNC(=O)Cn1c(=O)c2cccn2c2cccnc21 (configuration not stated) | . | . | . | . | .
Cc1nc(NCCC(C)C)c2nnn(Cc3ccccc3)c2n1 | . | . | . | . | .
COc1ccccc1NC(=O)Cc1noc(CSc2cccc[n+]2[O-])n1 | . | . | . | . | .
CCCCC(CC)CN=C(N)NC(N)=NCCCCCCN=C(N)NC(N)=NCC(CC)CCCC (configuration not stated) | / | -26 | / | . | .
Cc1cc(C)c(C)c(S(=O)(=O)N2CCSCC2)c1C | . | . | -4.5 | . | .
Cc1cc(C)c(S(=O)(=O)NCc2ccc3c(c2)OCO3)cc1C | . | . | -4.26 | . | .
O=S(=O)(NCCSCc1ccc(Cl)cc1Cl)c1ccc2c(c1)OCCO2 | . | . | . | -9.1 | .
O=C(/C=C/c1ccccc1F)c1cccc([N+](=O)[O-])c1 | . | . | -5.5 | . | .
c1ccc(CCCNc2ncnc3nc[nH]c23)cc1 | . | . | . | . | .
O=C(Nc1ccccc1)c1ccccc1OCC(O)CN1C(=O)c2ccccc2S1(=O)=O (configuration not stated) | . | . | . | . | 100
FC(F)(F)Oc1ccc(NC(=S)Nc2ccc(OC(F)(F)F)cc2)cc1 | . | . | . | . | 25
COc1ccc(-c2cc(=O)oc3c(O)c(O)ccc23)cc1 | . | . | . | . | .
COc1cccc(-n2c(=O)[nH]cc(C(=O)Nc3ccc(NC(C)=O)cc3)c2=O)c1 | . | . | . | . | .
Fc1ccc(C(CCNCc2ccccn2)c2ccc(Cl)cc2)cc1 (configuration not stated) | . | . | -6.4 | . | .
CCOc1cc(CNC2CCCC2)cc(Cl)c1OCc1ccccc1 | . | . | -8.76 | . | .
Cc1ccc(NC(=O)N2CCCN(Cc3ccc(F)cc3)C2)cc1C | . | . | -5.4 | . | .
N#Cc1c2c(c(NCCN3CCOCC3)n3c1nc1ccccc13)CCCC2 | . | . | . | -8.9 | .
CCCCC1C(=O)N(c2ccccc2)N(c2ccc(O)cc2)C1=O (configuration not stated) | / | . | / | -10 | .
COc1ccc(Nc2nc(N)c3ccccc3n2)c(OC)c1 | . | . | -5.11 | . | .
COCCNC(=O)c1ccccc1NC(=O)c1cccc([N+](=O)[O-])c1C | . | . | . | . | .
Cc1ccc(NC(=O)c2ccccc2)cc1 | . | . | . | . | .
c1ccc(SCCOCCN2CCc3ccccc3C2)cc1 | . | . | -5.4 | . | .
